High-throughput results deposited in PubChem by National Center for Advancing Translational Sciences (NCATS).
Tau fibril ThT – inhibitors of human tau fibril formation, thioflavin T binding. P10636. recombinant tau K18 P301L, heparin-induced fibrillization, ThT fluorescence. Potency, µM (series often up to 57.4 µM), without a hit: at the top dose activity, negative = inhibition, actives largely listed as inhibitors. 270,000 tested, 2.1% active. AID 1460; note: potency is the fitted concentration of half-maximal effect; nearly all actives have a fitted effect of over 55% in size
Target sequence (P10636 561-689 P618L limits assumed): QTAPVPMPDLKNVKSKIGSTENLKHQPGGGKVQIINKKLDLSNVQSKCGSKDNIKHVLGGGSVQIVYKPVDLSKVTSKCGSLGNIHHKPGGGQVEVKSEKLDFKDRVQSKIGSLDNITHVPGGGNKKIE
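In this qHTS, human K18 P301L tau is incubated with compound and heparin for 6 hr at 37 C, and Thioflavin T fluorescence then reports fibril load.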
Sfp inh – inhibitors of Bacillus subtilis Sfp phosphopantetheinyl transferase; Q9F4F7; Biochemical Sfp PPTase activity, qHTS; Potency, µM, for the others: largest response in the series, negative = inhibition, most hits filed as inhibitors; 310,000 tested, 3.5% active; AID 1490;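 note: the enzyme is Sfp with the accession as filed and its product quenches rhodamine fluorescence; potency is the fitted concentration of half-maximal effect; 0% = enzyme reaction without inhibitor and -100% = no enzyme wells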
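With Hepes-Na pH 7.6 buffer containing 10 mM MgCl2, Sfp (15 nM) modified BHQ-2-YbbR (12.5 uM) using rhodamine-CoA (5 uM). Two reads 30 minutes apart at 525/598 nm yielded each well's rate.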
Coupling enz – counter-screen for Giardia aldolase inhibitors: coupling enzyme system | 290,000 tested, 0.67% active | activity change, negative = inhibition, % at 58.2 µM, hits read low | coupling enzyme system counterscreen, AmpLite Red fluorescence; in the data active = activity change below about -30%
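Activity here indicates interference with the coupling reaction, not aldolase inhibition. Compounds at 57.5 uM final met coupling enzymes for 10 min at RT; substrate and AmpLite Red detection followed, with a 525/598 nm fluorescence read after 20 min.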
Tau fibril FP – blocks human tau fibril formation measured by polarization. Potency, µM (titrated, usually from 57.7 µM), for the others: at the highest dose activity, negative = inhibition, usual class: inhibitors. 280,000 tested, 0.39% active. P10636. K18 P301L tau heparin fibrillization, Alexa594 FP, 6 h; note: potency is the fitted concentration of half-maximal effect; nearly all actives have a fitted effect of over 55% in size
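Human tau K18 […] P301L fragment, 15 uM unlabeled plus 0.24 uM Alexa 594-labeled tau (final), with compound and 20 uM heparin in 100 mM sodium acetate pH 7; 6 hr at 37 C, then Alexa 594 FP read.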
Tau fluor cs – counter-screen for tau fibril formation inhibitors; tau K18 P301L Alexa594 fluorescence, heparin fibrillization; AID 1463; 280,000 tested, 0.93% active; Potency, µM (top dose mostly 57.7 µM), without a hit: at the top dose activity change, negative = decrease; note: potency is the fitted concentration of half-maximal effect; nearly all actives have a fitted effect of over 55% in size
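Human tau K18 P301L (15 uM unlabeled, 0.24 uM Alexa 594-labeled) in 100 mM sodium acetate pH 7 with 20 uM heparin, 6 hr at 37 C. ThT 30 uM added, 1 hr ambient; Alexa 594 FP and total fluorescence read at 555/632 nm.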
JMJD2E inh – JMJD2E (human) inhibition. B2RXH2. JMJD2E catalytic domain, FDH-coupled NADH fluorescence (FDH is formaldehyde dehydrogenase). Potency, µM (titrated, usually from 57.1 µM), without a hit: at the highest dose activity change, negative = inhibition, hits mostly inhibitors. 230,000 tested, 1.6% active; active = well fitted inhibition curve with a large enough effect, not every such curve was filed as active; inconclusive = small, poorly fitted or top-dose-only effect, or another doubt; inactive = no such curve, though single readings can be large or run the other way;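 note: potency is the fitted concentration of half-maximal effect; 0% = wells with enzyme and -100% = buffer wells without enzyme; nearly all actives have a fitted effect of over 50% in size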
Target sequence (B2RXH2 1-337 limits assumed): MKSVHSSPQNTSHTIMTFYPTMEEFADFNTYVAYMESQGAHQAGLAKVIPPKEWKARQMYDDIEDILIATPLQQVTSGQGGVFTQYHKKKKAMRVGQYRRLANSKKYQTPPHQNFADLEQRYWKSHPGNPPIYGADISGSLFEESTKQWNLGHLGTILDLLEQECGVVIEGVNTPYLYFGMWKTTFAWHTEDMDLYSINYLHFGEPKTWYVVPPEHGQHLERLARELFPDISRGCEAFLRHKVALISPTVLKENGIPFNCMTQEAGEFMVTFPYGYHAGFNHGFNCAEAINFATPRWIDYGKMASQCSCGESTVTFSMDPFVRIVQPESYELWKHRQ
* marks the source's active call; other numbers are inactive results; ? = inconclusive; . = no result given; [ ] = dose if it differs, or a comment. In the library only some 5.3% were active in any assay of this set; here they are far more common. Unless noted, calls come from the whole dose curve; as a rule, active = well fitted curve in the direction sought with a large enough effect; inconclusive = small, poorly fitted or top-dose-only effect, or another doubt; inactive = no such curve, though single readings can be large; an effect the other way counts as inactive or inconclusive. Unless noted, % is set by controls: 0 for no effect and ±100 for the full control effect.

SMILES	Tau fibril ThT	Sfp inh	Coupling enz	Tau fibril FP	Tau fluor cs	JMJD2E inh
COc1ccccc1CN1C(=O)CN(C2CCCCCC2)C(=O)C1c1ccc(C)cc1 (stereo not given)	-5%	.	.	-1%	-2%	.
CCCCOC(=O)c1ccc(NC(=S)NC(=O)c2c(Br)c(C)nn2C)cc1	?	4.5µM*	-2	1%	-17%	-3%
CCOc1ccccc1NC(=O)C1CCN(S(=O)(=O)c2cc(Br)cc3c2N(C(C)=O)CC3)CC1	?	.	.	-10%	-9%	.
CC[C@@H]1C(c2cccc(Cl)c2)=NN(c2ccc(Br)cc2)[C@H]1C(=O)N1CCOC1=O	?	17%	-3	-6%	?	.
O=C(NCc1ccc(Cl)cc1)NC1COc2ccccc2C1 (stereo not given)	7%	.	.	-6%	2%	.
CCOc1cc(C(=S)N2CCCC2)ccc1O	.	35µM*	6	.	.	.
COc1ccc(S(=O)(=O)Nc2cc3c(C(C)=O)c(C)oc3c3ccccc23)cc1	-4%	45µM*	-27	3%	?	3%
O=C1/C(=C/c2ccncc2)SC(=S)N1Nc1ccccc1	18µM*	?	-5	?	?	?
Cc1ccc(NC(=O)CC2Sc3ccc(C(F)(F)F)cc3NC2=O)cc1 (stereo not given)	15%	.	.	-11%	13%	.
CCC(=O)Nc1nnc(-c2cccs2)s1	8%	20%	2	-5%	11%	?
O=C(/C=C/c1ccoc1)c1ccccc1O	?	-28%	-2	-4%	-10%	-29%
Cc1c(N=C2C=CC(=O)c3ccccc32)c(=O)n(-c2ccccc2)n1C	2.2µM*	18µM*	-52*	7.9µM*	4.5µM*[quencher]	?
CCOc1ccc(-n2c(=O)c3c4c(sc3n(CC(=O)NC(C)CC)c2=O)CCCC4)cc1 (stereo not given)	1%	.	.	-4%	0%	.
COc1cc(C2N(c3cccc(Cl)c3)C(=O)C3CCCN32)cc(OC)c1OC (stereo not given)	-5%	17%	0	4%	-9%	-10%
COc1ccc(N=Cc2cc(Cc3ccccc3Cl)cc([N+](=O)[O-])c2O)cc1OC	10µM*	8%	2	?	-29%	?
O=C(CSc1n[nH]c(-c2ccccc2)n1)N1CCOCC1	.	2%	-1	.	.	.
O=C(NCc1ccccc1)NC1COc2ccccc2C1 (stereo not given)	-4%	.	.	3%	-2%	.
Cc1oc(-c2ccccc2)cc1C(=O)Nc1ccc(N(C)C)cc1	13µM*	-14%	-3	5%	14µM*[quencher]	-3%
O=C(O)CCCC(=O)NCc1c(Cl)cccc1Sc1ccc(Cl)cc1	-7%	79µM*	2	2%	-7%	-1%
CCC(Sc1ccccn1)C(=O)Nc1cccc([N+](=O)[O-])c1 (stereo not given)	-7%	56µM*	-11	-3%	-11%	?
CCCC(=O)N1c2ccccc2C(=C2SC(C(=O)OC)=C(C(=O)OC)S2)C(=S)C1(C)C	2.2µM*	-4%	5	?	?	-11%
O=C(CCCOc1ccc(Cl)cc1Cl)N/N=C/c1ccc(Cl)cc1	5%	-1%	-11	?	-17%	10%
CC(C)=CCCC1(C)C=Cc2c(c(C)cc3c2[nH]c2cc(O)ccc23)O1 (stereo not given)	28µM*	32%	-5	?	5µM*[quencher]	-6%
COC(=O)C(C(=O)OC)[C@@H](NC(=O)OCc1ccccc1)c1ccccc1	-5%	21%	1	2%	-2%	5%
Cc1ccc(NC(=O)C(C)OC(=O)/C=C/c2ccccc2)cc1 (stereo not given)	.	7%	.	.	.	.
SMILES	Tau fibril ThT	Sfp inh	Coupling enz	Tau fibril FP	Tau fluor cs	JMJD2E inh
CCN(CC)c1ccc(NC(=O)c2ccccc2Br)cc1S(=O)(=O)Nc1ccccc1OC	25µM*	3.2µM*	1	?	-28%	-24%
Cc1ccc(N=Nc2c(C)[nH]n(C(N)=S)c2=O)cc1C	4.5µM*	-20%	3	5%	-4%	0%
CCOc1cc(S(=O)(=O)NCCc2c(C)[nH]c3ccc(C)cc23)ccc1Br	?	.	.	15%	3.5µM*[quencher]	.
CCCC(=O)OCC(=O)Nc1ccc(N=Nc2ccccc2)cc1	10µM*	-1%	0	?	?	-11%
Cc1ccc(NC(=O)c2c(C)oc3nc(C)nc(N4CCCC4)c23)c(C)c1	-2%	.	.	-6%	-8%	.
O=C(O)c1ccc2c(c1)C1C=CCC1C(c1ccncc1)N2 (stereo not given)	25µM*	?	-31*	?	?	14µM*
COc1ccc(NC(=S)NC(NC(=O)CCl)C(Cl)(Cl)Cl)c([N+](=O)[O-])c1 (stereo not given)	16µM*	25µM*	3	-11%	?	-9%
Cc1cc2c(nc1C)CCCN2CC(O)CN1CCCc2nc(C)c(C)cc21	-17%[11.5 µM]	0%	-2	-6%[11.6 µM]	-9%[11.6 µM]	.
COc1ccc(/C=N/N2CCN(Cc3ccccc3)CC2)cc1	.	-4%	0	.	.	.
CCN1C(=O)C2C(C1=O)N1C(c3ccccc3)C3C(=O)N(CC)C(=O)C3N1C2c1ccccc1 (stereo not given)	-11%	13%	0	4%	-5%	3%
CCc1ccc(C(=O)Nc2cccc(-c3nc4cc(C(C)C)ccc4o3)c2)cc1	-10%	.	.	?	-24%	.
Cc1c(-c2nnc(SCC(=O)Nc3ccc(Cl)cc3)o2)nnn1-c1ccc(F)cc1	-5%	.	.	-12%	-9%	.
Cc1nc(N2CCOCC2)c2nc(-c3ccccc3)n(CCN3CCOCC3)c2n1	-8%	14%	2	-1%	-8%	?
CN1CCN(c2ncc3nc(-c4cccs4)c(=O)n(CCc4ccccc4)c3n2)CC1	.	-26%	3	.	.	.
Cc1cc(C)nc(SCC(=O)NC2=NC(=O)C(C)S2)n1 (stereo not given)	?	22µM*	0	?	-8%	3%
COCCCNC(=S)NNC(=S)Nc1ccc(F)cc1F	-15%	79µM*	6	-3%	-10%	2%
CC(=O)/C(=C/c1ccc(N(C)C)cc1)C(=O)c1ccccc1	18µM*	11%	0	6%	?	-5%
COc1ccc(-c2ccc(F)cc2)cc1C1C2C=CCC(C)C2C(=O)N1Cc1ccccc1 (stereo not given)	.	6%	5	.	.	.
Oc1ccccc1N=Cc1ccc[nH]1	?	25µM*	-16	-3%	-15%	-16%
COc1ccc(C(=S)NC2CCCCC2)cc1	?	35µM*	0	-10%	-20%	-19%
COc1ccc(-c2cc(=O)oc3c4c(ccc23)OCN(Cc2ccccc2)C4)cc1	?	.	.	0%	-27%	.
COC(=O)c1ccc(NC(=O)c2nn(C)c3c2CS(=O)(=O)c2ccccc2-3)cc1	9%	.	.	1%	-2%	.
Cc1ccc2nc(C)c3c(c2c1)OC(C(C)(Cl)Br)C3 (stereo not given)	-10%	20µM*	2	-3%	-10%	?
Cc1ccccc1C(=O)N/N=C/c1ccccn1	-9%	71µM*	2	-1%	0%	?
O=C(O)c1ccc(CSc2nc3ccccc3c(=O)n2-c2ccccc2)cc1	.	25%	20	.	.	.
